Measured values taken from PubChem BioAssay (Tox21).
Inconclusive results are not listed. Activity calls are given as the source filed them. Unless noted, the call rests on the fitted dose curve; in most records, active means well fitted curve in the direction sought with a large enough effect in the repeat runs; inconclusive means weak or mixed curves; inactive means no such curve, though single readings can be large; an effect the other way counts as inactive or inconclusive.

Key:
[1] = target: Thyrotropin receptor (Homo sapiens) (UniProt P16473); assay: qHTS assay to identify small molecule agonists of the thyroid stimulating hormone receptor (TSHR) signaling pathway (AID 1224843; calls by dose curve; further: nearly all actives have a fitted effect of over 45% in size)
Method in brief: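 HEK293 cells stably bearing the thyrotropin receptor were plated at 800 cells/well and challenged with compound (30 min, RT). Accumulated cAMP was quantified via cAMP-d2 competing for cryptate-tagged antibody.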

[2] = qHTS assay to identify small molecule agonists of the hypoxia (HIF-1) signaling pathway - cell viability counter screen (AID 1224844; calls by dose curve; further: nearly all actives have a fitted effect of over 50% in size)
Method in brief: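 ME-180 HRE-bla cells, 2,000/well, 0.5% dialyzed FBS; 5 hr settle, 17 hr compound at 37C/5% CO2; CCF4-AM reporter read first, then CellTiter-Glo luminescence after 30 min RT.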

[3] = qHTS assay to identify small molecule agonists of H2AX (AID 1224845; active means well fitted activation curve with a large enough effect in the signal ratio in the repeat runs, not every such curve was filed as active; the % refers to the signal ratio)
Method in brief: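 Phospho-H2AX Ser139 measured by HTRF (ex 320 nm; em 665 and 620 nm) after 24 hr antibody incubation. Compounds, 15 concentrations, 0.76% DMSO, were applied to CHO-K1 cells for 3hr at 37C before lysis.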

[4] = qHTS assay to identify small molecule agonists of the hypoxia (HIF-1) signaling pathway (AID 1224846; active means well fitted activation curve with a large enough effect in the signal ratio in the repeat runs, not every such curve was filed as active; the % refers to the signal ratio)
Method in brief: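 Cell line: CellSensor HRE-bla ME-180; 2,000 cells/well; 0.5% dialyzed FBS; 5 h preincubation; DMSO compound pin transfer; 17 h, 37C, 5% CO2; CCF4-AM added; bla FRET signal scored for activation.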

[5] = qHTS assay to identify small molecule agonists of H2AX - cell viability counter screen (AID 1224847; calls by dose curve;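 further: wild-type CHO-K1 cells; top concentration of the series differs between compounds; nearly all actives have a fitted effect of over 30% in size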)
Method in brief: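 CHO-K1 cells plated overnight at 37C, then exposed 3 h at 37C to compounds at 15 concentrations (0.76% DMSO final). Viability by CellTiter-Glo luminescence after 30 min at room temperature.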

[6] = qHTS RealTime-Glo MT Cell Viability Assay in HepG2 cells - 24 hour (AID 1224867); further: nearly all actives have a fitted effect of over 50% in size
Method in brief: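 Viability was tracked continuously by NanoLuc luminescence from prosubstrate reduced by living HepG2 cells, at successive time points over 40 h of compound exposure. Cells with reagent were preincubated 5 h at 37 °C before compound addition.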

[7] = qHTS RealTime-Glo MT Cell Viability Assay in HEK293 cells - 32 hour (AID 1224868); further: top concentration of the series differs between compounds; nearly all actives have a fitted effect of over 50% in size
Method in brief: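 Viability tracked continuously by luminescence as live cells reduce a prosubstrate for NanoLuc; HEK293 cells preincubated 5 h, compound-treated at 37 C, and read at 0, 8, 16, 24, 32 and 40 h.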

[8] = A CellTox Green Cytotoxicity Assay to monitor cytotoxicity in HEK293 cells - 0 hour (AID 1224869); further: nearly all actives have a fitted effect of over 50% in size
Method in brief: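 Nonlytic real-time cytotoxicity: HEK293 + CellTox Green reagent plated, 5 h preincubation, pintool compound addition (23 nL in DMSO), 37 C for 40 h, fluorescence measured at successive time points.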

[9] = qHTS assay to identify small molecule antagonists of the estrogen related receptor (ERR) signaling pathway from Tox21 library (AID 1224848); further: nearly all actives have a fitted effect of over 50% in size
Method in brief: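 Reading was by luminescence 30 min after ONE-Glo addition. Before that, ERR cells at 2,000 per well had rested 6 h at 37 C/5% CO2 and then received pin-tooled compounds in DMSO for 18 h at 37 C.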

[10] = qHTS assay to identify small molecule agonists of the estrogen related receptor (ERR) signaling pathway from Tox21 library (AID 1224849; calls by dose curve; further: nearly all actives have a fitted effect of over 15% in size); settings: ERR reporter cell line, ONE-Glo luciferase, 18 h; at 92.4 µM (top of the series) unless noted
Method in brief: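 ERR cells, 6 h pre-incubation 37 C/5% CO2; cpd in DMSO pinned; 18 h 37 C; ONE-Glo added, 30 min RT; luminescence read. Agonist mode, qHTS.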
On the % scale 0 is the no-effect control and ±100 the full control effect.

Thyrotropin receptor (Homo sapiens), sequence (P16473 whole entry, looked up): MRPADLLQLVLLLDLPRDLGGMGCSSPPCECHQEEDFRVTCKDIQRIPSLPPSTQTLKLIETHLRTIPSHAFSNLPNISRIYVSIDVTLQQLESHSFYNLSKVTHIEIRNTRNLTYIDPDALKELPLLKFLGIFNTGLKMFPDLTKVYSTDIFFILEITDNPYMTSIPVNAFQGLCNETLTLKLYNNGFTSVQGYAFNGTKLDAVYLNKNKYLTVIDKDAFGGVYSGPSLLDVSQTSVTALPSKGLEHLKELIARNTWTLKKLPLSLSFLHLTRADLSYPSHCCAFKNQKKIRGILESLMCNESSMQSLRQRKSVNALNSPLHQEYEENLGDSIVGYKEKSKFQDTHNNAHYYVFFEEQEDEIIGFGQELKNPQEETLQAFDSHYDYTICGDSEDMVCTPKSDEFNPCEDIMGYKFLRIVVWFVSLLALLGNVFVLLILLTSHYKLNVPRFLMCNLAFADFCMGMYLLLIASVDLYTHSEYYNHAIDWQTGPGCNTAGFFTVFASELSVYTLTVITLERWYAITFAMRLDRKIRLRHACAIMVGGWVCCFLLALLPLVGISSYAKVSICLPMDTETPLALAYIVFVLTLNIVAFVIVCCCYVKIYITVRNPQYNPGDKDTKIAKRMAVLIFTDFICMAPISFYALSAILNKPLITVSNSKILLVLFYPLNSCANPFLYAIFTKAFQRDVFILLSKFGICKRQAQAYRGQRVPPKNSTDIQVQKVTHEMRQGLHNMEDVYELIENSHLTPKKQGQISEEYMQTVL

O=C(O)c1ccc(Cl)cc1Cl
inactive: Potency [1] | outcome [2] | outcome [3] | outcome [4] | Potency [5] | outcome [6] | Potency [7] | outcome [8]

O=C1CCCC(=O)O1
inactive: Potency [1] | outcome [2] | outcome [3] | outcome [4] | Potency [5] | outcome [6] | Potency [7] | outcome [8]

Nc1ncnc(Nc2ccccc2)n1
inactive: Potency [1] | outcome [2] | outcome [3] | outcome [4] | Potency [5] | outcome [6] | Potency [7] | outcome [8]

CC(C)C(=O)OCc1cccc(OC(=O)[C@@H]2N3C(=O)[C@@H](NC(=O)Cc4ccccc4)[C@H]3SC2(C)C)c1
inactive: Potency [1] | outcome [2] | outcome [3] | outcome [4] | Potency [5] | outcome [6] | Potency [7] | outcome [8]

Cc1cccc2nccnc12
inactive: Potency [1] | outcome [2] | outcome [3] | outcome [4] | outcome [6] | Potency [7] | outcome [8]

COCCOCCOCCOCCOCCO
inactive: Potency [1] | outcome [2] | outcome [3] | Potency [5] | Potency [9] | activity change, positive = activation [10] 2.08% | outcome [6] | Potency [7] | outcome [8]

CCCC/C=C\CCCCCCCCCC=O
inactive: Potency [1] | outcome [2] | outcome [3] | Potency [5] | Potency [9] | activity change, positive = activation [10] 2.29% | outcome [6] | Potency [7] | outcome [8]

CC(C)(C)c1cc(CCC(=O)NN)cc(C(C)(C)C)c1O
inactive: Potency [1] | outcome [2] | outcome [3] | outcome [4] | Potency [9] | activity change, positive = activation [10] -9% | outcome [6] | Potency [7] | outcome [8]

COC(=O)c1ccccc1C(=O)c1ccc(OCCN2CCCCC2)cc1
inactive: Potency [1] | outcome [2] | outcome [3] | Potency [5] | Potency [9] | activity change, positive = activation [10] 1.12% [at 42.5 µM] | outcome [6] | Potency [7] | outcome [8]

C[Si](C)=O
inactive: activation [1] 1.85% [at 8.39 µM] | activity change, negative = cytotoxicity [2] 3.37% [at 6.97 µM] | activation (H2AX phosphorylation) [3] -1.6% [at 14 µM] | activity change, negative = cytotoxicity [5] -6.59% [at 14 µM] | activity, negative = inhibition [9] 1.05% [at 8.39 µM] | activity change, positive = activation [10] 0.654% [at 8.39 µM] | activity change, negative = cytotoxicity [6] 0.943% [at 6.97 µM] | activity change, negative = cytotoxic [7] 1.65% [at 6.97 µM] | cytotoxicity [8] 2.11% [at 6.97 µM]

COCCOC(=O)C1=C(C)NC(C)=C(C(=O)OC(C)C)C1c1cccc([N+](=O)[O-])c1 (stereo not drawn)
inactive: Potency [1] | outcome [2] | outcome [3] | outcome [4] | Potency [5] | outcome [8]

CC(N)C(=O)OC(C)(C)Cc1ccc(Cl)cc1 (stereo not drawn)
inactive: Potency [1] | outcome [2] | outcome [3] | outcome [4] | Potency [5] | outcome [6] | Potency [7] | outcome [8]

CN1CCN(CC(=O)N2c3ccccc3C(=O)Nc3cccnc32)CC1
inactive: activation [1] 3.54% [at 8.39 µM] | activity change, negative = cytotoxicity [2] 0.9% [at 6.97 µM] | activation (H2AX phosphorylation) [3] 2.24% [at 14 µM] | activity change, negative = cytotoxicity [5] -0.342% [at 14 µM] | activity, negative = inhibition [9] 0.334% [at 8.39 µM] | activity change, positive = activation [10] -0.263% [at 8.39 µM] | activity change, negative = cytotoxicity [6] 0.294% [at 6.97 µM] | activity change, negative = cytotoxic [7] 5.96% [at 6.97 µM] | cytotoxicity [8] 1.41% [at 6.97 µM]

N[C@@H](CCC(=O)N[C@@H](CS)C(=O)NCC(=O)O)C(=O)O
inactive: activation [1] 2.71% [at 19 µM] | activity change, negative = cytotoxicity [2] 2.76% [at 15.8 µM] | activation (H2AX phosphorylation) [3] -1.53% [at 31.6 µM] | activation [4] -0.104% [at 15.8 µM] | activity change, negative = cytotoxicity [5] 0.69% [at 31.6 µM] | activity change, negative = cytotoxicity [6] 0.707% [at 15.8 µM] | activity change, negative = cytotoxic [7] 7.09% [at 15.8 µM] | cytotoxicity [8] 0.542% [at 15.8 µM]

NS(=O)(=O)c1ccc(NC(=O)CCC(=O)O)cc1
inactive: Potency [1] | outcome [2] | outcome [3] | outcome [4] | Potency [5] | outcome [6] | Potency [7] | outcome [8]

CCCCCCCCSCC
inactive: Potency [1] | outcome [2] | outcome [3] | outcome [4] | Potency [9] | activity change, positive = activation [10] 4.95% | outcome [6] | Potency [7] | outcome [8]

Cc1cccc(C)c1OCC(C)N (stereo not drawn)
inactive: Potency [1] | outcome [2] | outcome [3] | Potency [5] | Potency [9] | activity change, positive = activation [10] -2% [at 42.5 µM] | outcome [6] | Potency [7] | outcome [8]

Cc1ccccc1OCC(O)CO (stereo not drawn)
inactive: Potency [1] | outcome [2] | outcome [3] | Potency [5] | Potency [9] | activity change, positive = activation [10] 1.39% [at 42.5 µM] | outcome [6] | Potency [7] | outcome [8]

CC(=O)Nc1ccc(S(=O)(=O)Nc2ccc([N+](=O)[O-])cc2)cc1
inactive: Potency [1] | outcome [2] | outcome [3] | outcome [4] | Potency [5] | outcome [6] | Potency [7] | outcome [8]

O=C(NCCc1c[nH]c2ccccc12)c1cccnc1
inactive: Potency [1] | outcome [2] | outcome [3] | outcome [4] | Potency [5] | outcome [6] | Potency [7] | outcome [8]

CCCOC(=O)C(C)O (stereo not drawn)
inactive: Potency [1] | outcome [2] | outcome [3] | outcome [4] | Potency [5] | outcome [6] | Potency [7] | outcome [8]

Cc1ccc(S(=O)(=O)O)c(C)c1
inactive: Potency [1] | outcome [2] | outcome [3] | Potency [5] | Potency [9] | activity change, positive = activation [10] 16.9% | outcome [6] | Potency [7] | outcome [8]

O=C1O[C@@H]2[C@@H](O)[C@H](O)O[C@@H]2[C@H]1O
inactive: Potency [1] | outcome [2] | outcome [3] | Potency [5] | Potency [9] | activity change, positive = activation [10] -1.02% | outcome [6] | Potency [7] | outcome [8]

C[C@@H](O)[C@H]1C(=O)N2C(C(=O)O)=C(SCCN=CN)C[C@H]12
inactive: Potency [1] | outcome [2] | outcome [3] | Potency [5] | Potency [9] | activity change, positive = activation [10] 5.47% [at 42.5 µM] | outcome [6] | Potency [7] | outcome [8]

C=Cc1ccccn1
inactive: Potency [1] | outcome [2] | outcome [3] | outcome [4] | Potency [5] | outcome [6] | Potency [7] | outcome [8]

C[C@H](CCC(=O)O)[C@H]1CC[C@H]2[C@@H]3C(=O)C[C@@H]4CC(=O)CC[C@]4(C)[C@H]3CC(=O)[C@]12C
inactive: Potency [1] | outcome [2] | outcome [3] | Potency [5] | Potency [9] | activity change, positive = activation [10] -0.444% [at 42.5 µM] | outcome [6] | Potency [7] | outcome [8]
